PubChem BioAssay (EPA / NIEHS)
Activity calls are given as the source filed them. Rule for the calls: active = hit-call score of the fitted dose curve at least 0.9, where 1 is the maximum; inactive = score below 0.9.

assay: ATG_VDRE_CIS: Attagene CIS-FACTORIAL HepG2 Assay for human Vitamin D Receptor Element (VDRE) (AID 2282968); conditions: HepG2 VDRE cis-reporter transcription, actives raise or lower the signal
Method: ATG_CIS is a cell-based, multiplexed-readout assay that uses HepG2, a human liver cell line, with measurements taken at 24 hours after chemical dosing in a 24-well plate.ATG_VDRE_CIS is one of 52 assay component(s) measured or calculated from the ATG_CIS assay. It is designed to make measurements of mRNA induction, a form of inducible reporter, as detected with fluorescence intensity signals by Reverse transcription polymerase chain reaction (RT-PCR) and Capillary electrophoresis technology.Data from the assay component ATG_VDRE_CIS was analyzed into 1 assay endpoint. This assay endpoint, ATG_VDRE_CIS, was analyzed with bidirectional fitting relative to DMSO as the negative control and baseline of activity. Using a type of inducible reporter, measures of mRNA for gain or loss-of-signal activity can be used to understand the reporter gene at the transcription factor-level as they relate to the gene VDR. Furthermore, this assay endpoint can be referred to as a primary readout, because this assay has produced multiple assay endpoints where this one serves a reporter gene function. To generalize the intended target to other relatable targets, this assay endpoint is annotated to the nuclear receptor intended target family, where the subfamily is non-steroidal.
Human liver HepG2 cells are transiently transfected with multiple reporter transcription units (MRTUs) in 6-well plates using FuGene 6 reagent (Roche; 3 ml FuGene/1 mg DNA). The MRTU constructs are regulated by a cis-regulating element (promoter). […] A major difference between the CIS and TRANS system is that in CIS activities of endogenous TFs are measured, whereas the TRANS assay evaluates changes in activities of exogenous, chimeric NR-Gal4 proteins. […] At the end of 24 hour incubation, total RNA was isolated using TriZol reagent (Invitrogen). The isolated RNA is then reverse-transcribed using oligo(dT) primer and Mo-MLV reverse transcriptase (Invitrogen) with DNAse I (Ambion) treatment for 30 min. The one-tenth of the produced cDNA was amplified by PCR using Taq DNA polymerase (Invitrogen) and two reporter sequence-specific primers. The PCR products were fluorescently labeled by primer extension with 6-arboxyfluorescein (6-FAM) 5'-labeled reporter sequence-specific primer (2 min at 95 C, 20 s at 68 C and 10 min at 72 C) and these products were digested with 5U of HpaI (New England Biolabs) for 2h at 37 C. The fragments were purified using Qiaquick PCR columns (Qiagen), analyzed on an ABI 3130xL genetic analyzer (Applied Biosystems) with peak positions identified by using a set of X-rhodamine (ROX)-labeled MapMarker1000 molecular weight standards (BioVentures). The raw capillary electrophoresis data was processed using Attagraph software (Attagene).

| SMILES | AC50 | outcome |
| --- | --- | --- |
| CC(C)(C)C(=O)C1C(=O)c2ccccc2C1=O | 42.2 µM (active) |  |
| CCN(CC)c1ccc(C=O)c(O)c1 | 32.5 µM (active) |  |
| CCCC(=O)OCC(COC(=O)CCC)OC(=O)CCC |  | inactive |
| O=S(=O)(O)c1ccc(Cl)cc1 |  | inactive |
| COC(F)(C(F)F)C(F)(F)F (stereo not given) |  | inactive |
| CN(C(=O)C(F)(F)C(F)(F)C(F)(F)F)[Si](C)(C)C |  | inactive |
| CCCCOC(=O)[C@H](C)O |  | inactive |
| O=C(Cl)c1ccc(Cl)cc1Cl |  | inactive |
| CCCCCCCCn1sc(Cl)c(Cl)c1=O |  | inactive |
| O=C(O)C(F)(F)C(F)(F)C(F)(F)OC(F)(C(F)(F)F)C(F)(F)F |  | inactive |
| C[Si](C)O[Si](C)C |  | inactive |
| N#Cc1ccccc1O |  | inactive |
| O=C1C=CC(=O)N1c1ccccc1 |  | inactive |
| CC(=O)c1ccccc1N |  | inactive |
| CCOC(=O)CCC(C)=O |  | inactive |
| Oc1ccc(C2(c3ccc(O)c(C4CCCCC4)c3)CCCCC2)cc1C1CCCCC1 | 0.619 µM (active) |  |
| CCOC(=O)CC(=O)C(F)(F)C(F)(F)F |  | inactive |
| COCCC(=O)OC |  | inactive |
| O=C=NCc1cccc(CN=C=O)c1 |  | inactive |
| NCC(F)(F)C(F)(F)C(F)(F)C(F)(F)C(F)(F)C(F)(F)F |  | inactive |

| SMILES | AC50 | outcome |
| --- | --- | --- |
| CCN(CC)c1ccc(C=O)cc1 | 163 µM (active) |  |
| FC(F)(F)C(F)(F)C(F)(F)C(F)(F)C(F)(F)C(F)(F)C(F)(F)CCI |  | inactive |
| O=S(=O)(O)CCC(F)(F)C(F)(F)C(F)(F)C(F)(F)C(F)(F)C(F)(F)C(F)(F)C(F)(F)F |  | inactive |
| NC(=O)C(F)(F)C(F)(F)C(F)(F)C(F)(F)C(N)=O |  | inactive |
| OCC(O)CC(F)(F)C(F)(F)C(F)(F)C(F)(F)C(F)(F)C(F)(F)C(F)(F)C(F)(F)F (stereo not given) |  | inactive |
| CC(C)OC=O |  | inactive |
| O=C(O)CCC(F)(F)C(F)(F)C(F)(F)F |  | inactive |
| CC(O)C#CC(C)O (stereo not given) | 39.5 µM (active) |  |
| Cc1cnccn1 |  | inactive |
| Nc1cccnc1N |  | inactive |
| C=C(C)CCCC |  | inactive |
| Brc1nc2ccccc2s1 |  | inactive |
| NC(=O)C(F)(F)C(F)(F)C(F)(F)F |  | inactive |
| OCCCCC(F)(F)C(F)(F)C(F)(F)C(F)(F)F |  | inactive |
| C=C(C)C(=O)OCC(F)(F)C(F)(F)C(F)(F)C(F)F |  | inactive |
| Nc1c(Br)cc([N+](=O)[O-])cc1Br |  | inactive |
| CCc1cc(Cc2cc(CC)c(N)c(CC)c2)cc(CC)c1N | 11.6 µM (active) |  |
| CCc1ccc(C)nc1 |  | inactive |
| CCCCC(CC)COC(=O)c1ccc(N(C)C)cc1 (stereo not given) |  | inactive |
| CC1=CCC2C(=O)OC(=O)C2C1 (stereo not given) |  | inactive |
